Source: PubChem BioAssay (NCI)
The panel holds about 83,000 compounds, 20% with a hit somewhere; the sample as a whole holds those more often.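 Treatment: one concentration, 48 hours, 96-well format. Scoring: percent growth, with anything below 10 considered active.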 A number with no mark means an inactive call. Active and inactive are the calls of the source.

Key:
Assay in all cases: NCI-60 one-dose screen, 48 h (100 = growth as untreated, 0 = no growth, -100 = all killed)
Details in all cases: 10 µM
SN12C renal = tested on: SN12C renal
UO-31 renal = tested on: UO-31 renal
TK-10 renal = tested on: TK-10 renal
ACHN renal = tested on: ACHN renal
CAKI-1 renal = tested on: CAKI-1 renal
A498 renal = tested on: A498 renal
MOLT-4 leukemia = tested on: MOLT-4 leukemia
SR leukemia = tested on: SR leukemia
CCRF-CEM leukemia = tested on: CCRF-CEM leukemia

| SMILES | growth (SN12C renal) | growth (UO-31 renal) | growth (TK-10 renal) | growth (ACHN renal) | growth (CAKI-1 renal) | growth (A498 renal) | growth (MOLT-4 leukemia) | growth (SR leukemia) | growth (CCRF-CEM leukemia) |
| --- | --- | --- | --- | --- | --- | --- | --- | --- | --- |
| N=C(N)c1ccc(-c2ccc(-c3cccs3)s2)s1 | -74.9% (active) | -77.1% (active) | -51.1% (active) | 66.4% | -49% (active) | -32.6% (active) | -55.7% (active) | -50.9% (active) | – |
| O=C(c1ccc(Cl)cc1Cl)N1CCOCC1 | 105% | 83.4% | 101% | 103% | – | 91.2% | 99.1% | – | 106% |
| O=c1[nH]c(-c2ccc(Cl)cc2)nc2sc3c(c12)CCCC3 | 52.5% | 78.8% | – | 53.3% | 13.4% | 86.6% | 49.4% | 0.705% (active) | 12.3% |
| CCCCCCCC(C)NCCO (centres undefined) | 112% | 80.8% | 105% | 117% | 97.1% | 104% | 99.6% | 108% | – |
| O=C(O)c1ccc(P(=O)(O)O)c([N+](=O)[O-])c1 | 101% | 86% | 108% | 103% | 94.7% | 93.9% | 111% | 87.7% | – |
| COc1cc(Cl)cc(-c2nn(-c3cccc(NC(=O)c4ccc(Cl)c(Cl)c4)c3)cc2-c2ccncc2)c1 | 69.6% | 43.5% | – | 63.9% | 63.6% | -0.943% (active) | 54.9% | 43.6% | 59.2% |
| O=C1Nc2ccc(Cl)cc2/C1=C\c1c(-c2ccc(Cl)cc2)nc2sc(C3CC3)nn12 | 75.7% | 63.7% | 52.9% | 44.4% | 45.7% | 14.9% | – | 44.2% | – |
| COc1ccc(C(=O)/C=C/c2cc(-c3cc(OC)c(OC)c(OC)c3)n[nH]2)cc1 | 25.1% | 5.28% (active) | – | 58.6% | 4.76% (active) | 62.2% | 3.23% (active) | -39.7% (active) | -35.9% (active) |
| COc1ccc(-c2nc(-c3nc4ccc(OC)cc4[nH]3)cc3c2[nH]c2ccccc23)cc1 | 20.7% | 8.19% (active) | – | 31.9% | 0.0135% (active) | 46.3% | 47.3% | 33.6% | 11% |
| O=[N+]([O-])c1ccc(Oc2cc(Cl)c(Cl)cc2Cl)c(C(F)(F)F)c1 | 103% | 80.2% | 115% | 96.8% | 92.3% | 90.5% | 87.5% | 100% | – |
| C#Cc1ccc(-n2c(/C=C/c3ccc4ccccc4n3)nc3ncccc3c2=O)cc1 | -15% (active) | -91.7% (active) | – | 2.7% (active) | -20.5% (active) | -69.1% (active) | -7.6% (active) | -17.9% (active) | -15.1% (active) |
| CC/C(=C(/c1ccc(OCCN(C)C)cc1)c1ccc(OC(=O)CCCCCCCCC(=O)c2c(C)[nH]c(/C=C3\N=C(c4ccc[nH]4)C=C3OC)c2C)cc1)c1ccccc1 | 74.7% | 62.2% | 98% | 87.6% | 47.1% | – | 36.2% | 47.8% | 23.5% |
| C[C@]12CC[C@@H]3c4ccc(O)cc4C[C@@H](O)[C@H]3[C@@H]1CC[C@@H]2O | 100% | 86.5% | – | 105% | 87.6% | 79.6% | 109% | 91.4% | 103% |
| Clc1ccc(Nc2ccnc(NCCNc3ccnc4cc(Cl)ccc34)n2)cc1 | 48% | -26.3% (active) | – | -7.16% (active) | -7.16% (active) | 17.9% | -28% (active) | -22.3% (active) | 1.25% (active) |
| O=C(Nc1cccc(-n2cc(-c3ccncc3)c(-c3cc(O)cc(Cl)c3)n2)c1)c1ccc(N2CCOCC2)c(C(F)(F)F)c1 | 46.4% | 3.98% (active) | 70.3% | 20.7% | 14.8% | 72.7% | -29.7% (active) | -12.4% (active) | – |
| COc1cc(-c2cc(/C=C3\C(=O)Nc4cc(Cl)ccc43)[nH]n2)cc(OC)c1OC | 12.1% | 30.4% | – | 58% | 38.8% | 50.4% | 13.5% | 16.8% | 13.2% |

| SMILES | growth (SN12C renal) | growth (UO-31 renal) | growth (TK-10 renal) | growth (ACHN renal) | growth (CAKI-1 renal) | growth (A498 renal) | growth (MOLT-4 leukemia) | growth (SR leukemia) | growth (CCRF-CEM leukemia) |
| --- | --- | --- | --- | --- | --- | --- | --- | --- | --- |
| Nc1c(C(=O)Nc2cccc3ccccc23)sc2nc3c(cc12)C(=O)CCC3 | 30.8% | 53% | – | 34.5% | 23.2% | -17.6% (active) | 11.1% | 4.39% (active) | 7.9% (active) |
| N=C(N)c1ccc(-c2ccc(-c3ccccc3)o2)nc1 | 86.6% | 65.7% | – | 92.4% | 83.8% | 45.7% | 60% | 55.6% | 82.5% |
| N#Cc1cccc(OCc2nc(N)nc(N)c2-c2ccc(Cl)c(Cl)c2)c1 | 33.3% | 33.6% | 46.1% | 17.7% | 10.5% | 53.5% | 32.7% | 18.1% | – |
| COc1cc(-c2nn3c(/C=C4/C(=O)Nc5ccccc54)c(-c4ccc(C)cc4)nc3s2)cc(OC)c1OC | 73.2% | 73.1% | – | 81.1% | 64.6% | 98.9% | 47.8% | 26.5% | 67.4% |
| COc1ccc2c(c1)O/C(=C\c1ccc([N+](=O)[O-])o1)C2=O | 6.92% (active) | – | -33.7% (active) | 6.05% (active) | -2.99% (active) | 56.6% | -0.0457% (active) | 7.61% (active) | 0.117% (active) |
| FC(F)(F)c1ccc(-c2cnc(Cl)nc2N2CCC3(CC2)OCCO3)cc1 | 103% | – | 89.8% | 92.6% | 86.5% | 75.8% | 74% | 81.5% | 91.1% |
| CC(=O)CSC(C)=O | 100% | – | 122% | 97.8% | 91.6% | 99.1% | 105% | – | 94.8% |
| COc1ccc(-c2cc(/C=C3\C(=O)Nc4ccc(OC)cc43)[nH]n2)cc1 | 42.7% | – | 48.9% | 52.5% | 33% | 23.3% | 27% | 20.1% | 18.1% |
| COc1cc(-c2cc(/C=C/C(=O)c3ccc(Cl)c(Cl)c3)[nH]n2)cc(OC)c1OC | 64.3% | 54.1% | – | 81.5% | 82.9% | 70.6% | 54.4% | -6.68% (active) | 3% (active) |
| COc1cc(C(=O)/C=C/c2cc(-c3cc(OC)c(OC)c(OC)c3)n[nH]2)cc(OC)c1OC | 2.09% (active) | -77.2% (active) | – | -25.8% (active) | 8.9% (active) | 29.2% | 7.64% (active) | -7.98% (active) | -23.8% (active) |
| Cc1ccc(-c2n[nH]c(=O)c3noc(-c4ccc(C)cc4)c23)cc1 | 47% | 20.3% | – | 33.9% | 16.9% | 13.8% | 44.2% | 10.2% | 17.5% |
| Nc1nc(-c2ccccc2Cl)cc(-c2ccc(Cl)cc2Cl)n1 | 79.6% | 62.5% | – | 86% | 68% | 53.7% | 52.6% | 25.4% | 57.5% |
| O=C(C[P+](c1ccccc1)(c1ccccc1)c1ccccc1)C[P+](c1ccccc1)(c1ccccc1)c1ccccc1 | -45.9% (active) | – | -94.1% (active) | -99.4% (active) | -96.1% (active) | -93.8% (active) | -28.9% (active) | -19.6% (active) | -24% (active) |
| O=C1NC(=O)c2ncccc21 | 105% | 104% | – | 110% | 96.4% | 110% | 106% | 111% | 99.1% |
| COc1ccc(-c2nc3sc(C4CC4)nn3c2/C=C2/C(=O)Nc3ccc(OC)cc32)cc1 | 91.9% | 75.6% | – | 78% | 78.8% | 49.4% | – | 26.5% | 75.8% |
